{"source": "paper PMC5540273", "about": "(PLoS ONE, 2017);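 note: KINOMEscan kinase panel screen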", "data": [{"tested_on": "EPHB1", "details": "concentration: 1 μM, replicates: in singlicate; n = 1", "units": {"%Inh": "%"}, "values": [{"molecule": "Cc1cc(-c2c(-c3ccc(F)cc3)ncn2CCCN2CCOCC2)nc(N)n1", "note": "[SB-222517]", "%Inh": 0}, {"molecule": "CN1CCN(Cc2ccc(NC(=O)Nc3ccc(N(C)c4ccnc(Nc5ccc(CS(C)(=O)=O)cc5)n4)cc3)cc2)CC1.Cl", "note": "[GW827654]", "%Inh": 11}, {"molecule": "COc1cccc(C2=C(Nc3cccc(O)c3)C(=O)NC2=O)c1", "note": "[SB-390771]", "%Inh": 11}, {"molecule": "O=C(Nc1n[nH]c2nc(-c3cccc(O)c3)ccc12)C1CC1", "note": "[SB-711805]", "%Inh": 14}, {"molecule": "CN(c1ccc(NC(=O)Nc2cccc(Cl)c2)cc1)c1ccnc(N)n1.Cl", "note": "[GW830707]", "%Inh": 34}, {"molecule": "CC(=O)Nc1cn2nc(Oc3cccc(NC(=O)c4cccc(C(F)(F)F)c4)c3)ccc2n1", "%Inh": 95.1}, {"molecule": "COc1ccc(C)c(Nc2ccnc(Nc3ccc(-c4cnc[nH]4)cc3)n2)c1.Cl", "note": "[GW784041]", "%Inh": 14}, {"molecule": "Cl.Cl.NC(CNC(=O)c1cc(Br)c(-c2ccnc3[nH]ccc23)s1)c1ccccc1", "note": "(stereo not drawn) [GSK1322949]", "%Inh": 27}]}, {"tested_on": "EPHB2", "details": "concentration: 1 μM, replicates: in singlicate; n = 1", "units": {"%Inh": "%"}, "values": [{"molecule": "Nc1ncc(-c2ccc3nccc(-c4ccncc4)c3c2)cc1S(=O)(=O)N1CCCCC1", "note": "[GSK1693850]", "%Inh": 15}, {"molecule": "COc1cccc(CC(=O)N2CCc3cc(-c4cn(C)c5ncnc(N)c45)ccc32)c1", "note": "[GSK2608899]", "%Inh": 14}, {"molecule": "CC(C)NCC(Cc1ccccc1)NC(=O)c1cc(Br)c(-c2ccnc3[nH]ccc23)s1.Cl.Cl", "note": "(stereo not drawn) [GSK1383281]", "%Inh": 0}, {"molecule": "Nc1ncc(-c2cn[nH]c2)c2scc(-c3ccc4c(c3)CCN4C(=O)Cc3ccccc3)c12", "note": "[GSK2593067]", "%Inh": 0}, {"molecule": "Cc1cccc(Nc2nc(NCCN)ncc2C(N)=O)c1", "note": "[GSK1292139]", "%Inh": 0}, {"molecule": "CC(C)c1nc(-c2cccc(NS(=O)(=O)c3c(F)cccc3F)c2)c(-c2ccnc(Nc3ccc(N4CCOCC4)nc3)n2)s1.Cl", "note": "[GSK1723980]", "%Inh": 0}, {"molecule": "Cc1ccc(-c2ccc3occ(-c4ccc(S(C)=O)cc4)c3c2)nn1", "note": "(stereo not drawn)", "%Inh": 14}, {"molecule": "COc1ccc(C2=C(Nc3cccc(O)c3)C(=O)NC2=O)cc1", "note": "[SB-390766]", "%Inh": 87}, {"molecule": "COc1ccc(NC(=O)c2ccoc2)cc1-c1ccc(C(=O)NCC2CC2)cc1", "note": "[GW810437]", "%Inh": 0}, {"molecule": "Cc1nn2c(=O)cc(N3CCO[C@H](C)C3)nc2n1Cc1cccc(Cl)c1Cl", "note": "[GSK2373693]", "%Inh": 66}, {"molecule": "Cl.O=C(Nc1ccc(Oc2ccc3[nH]c(NC(=O)c4ccco4)nc3c2)cc1)Nc1cc(C(F)(F)F)ccc1F", "note": "[GW683134]", "%Inh": 72}, {"molecule": "O=C(O)C(F)(F)F.O=c1[nH]ccc2nc(N[C@@H]3CCNC3)nc(Nc3ccc4c(c3)S(=O)(=O)CC4)c12", "note": "[GSK2181306]", "%Inh": 0}, {"molecule": "O=C(Nc1n[nH]c2cc(-c3cccs3)ccc12)C1CC1", "note": "[SB-731284]", "%Inh": 0}, {"molecule": "CNc1nccc(-c2ccc3c(N)n[nH]c3c2)n1", "note": "[GSK2206003]", "%Inh": 0}, {"molecule": "COc1cccc(NC(=O)NCCNc2ccnc(Nc3ccc(F)cc3)n2)c1", "note": "[GSK1379879]", "%Inh": 0}, {"molecule": "CN(c1ccc2c(c1)nc(NCc1ccccc1)n2C)c1ccnc(Nc2ccc(CS(C)(=O)=O)cc2)n1.Cl", "note": "[GW811603]", "%Inh": 0}, {"molecule": "Cc1ccc(O)cc1Nc1ccnc2cc(-c3ccc(CN4CCCCC4)o3)ccc12", "note": "[GW557777]", "%Inh": 98.9}, {"molecule": "Cc1cccc(Nc2nc(N[C@H]3CCCC[C@H]3N)ncc2C(N)=O)c1.Cl", "note": "[GSK986310]", "%Inh": 25}, {"molecule": "c1ccc(Oc2ccc(Nc3ccnc4cc(-c5ccc(CN6CCCCC6)o5)ccc34)cc2)nc1", "note": "[GW567143]", "%Inh": 0}, {"molecule": "CC(C)c1nc(-c2ccc(F)c(NS(=O)(=O)c3c(F)cccc3F)c2)c(-c2ccnc(Nc3ccc(N4CCOCC4)nc3)n2)s1", "note": "[GSK1804250]", "%Inh": 0}, {"molecule": "CCNc1nccc(-c2c(-c3ccc(F)cc3)ncn2C2CCN(C)CC2)n1", "%Inh": 0}, {"molecule": "Fc1cc(Cl)ccc1Nc1ccnc2cc(-c3ccc(CN4CCSCC4)o3)ccc12", "note": "[GW560106]", "%Inh": 19}, {"molecule": "NCCC(NC(=O)c1cc(Br)c(-c2ccnc3[nH]ccc23)s1)c1ccccc1.O=C(O)C(F)(F)F.O=C(O)C(F)(F)F", "note": "(stereo not drawn) [GSK1307810]", "%Inh": 0}, {"molecule": "Cc1ccc(NC(=O)c2ccc(Cl)c(Cl)c2)cc1-c1ccc(C(=O)Nc2ccncc2)cc1", "note": "[GSK1398460]", "%Inh": 17}, {"molecule": "O=C(O)C(F)(F)F.O=c1[nH]ccc2nc(N[C@@H]3CCNC3)nc(Nc3cc(Cl)cc(Cl)c3)c12", "note": "[GSK2188764]", "%Inh": 1}, {"molecule": "Nc1ncnc2scc(-c3ccc(NC(=O)Cc4cc(F)ccc4F)cc3)c12.O=C(O)C(F)(F)F", "note": "[SB-731254-M]", "%Inh": 15}, {"molecule": "Cc1ccc(NC(=O)c2ccnc(N3CCCCC3)c2)cc1-c1ccc(C(=O)NCC2CC2)cc1", "note": "[GW775610]", "%Inh": 0}, {"molecule": "Fc1cc(Cl)ccc1Nc1ccnc2cc(-c3ccc(CN4CCOCC4)o3)ccc12", "note": "[GW560109]", "%Inh": 44}, {"molecule": "CS(=O)(=O)c1cccc(CNc2nc(Nc3ccc4c(c3)CCC(=O)N4)ncc2C(F)(F)F)c1", "%Inh": 0}, {"molecule": "Cc1cc(-c2c(-c3ccc(F)cc3)ncn2CCCN2CCOCC2)nc(N)n1", "note": "[SB-222517]", "%Inh": 12}, {"molecule": "CN1CCN(Cc2ccc(NC(=O)Nc3ccc(N(C)c4ccnc(Nc5ccc(CS(C)(=O)=O)cc5)n4)cc3)cc2)CC1.Cl", "note": "[GW827654]", "%Inh": 28}, {"molecule": "COc1cccc(C2=C(Nc3cccc(O)c3)C(=O)NC2=O)c1", "note": "[SB-390771]", "%Inh": 16}, {"molecule": "O=C(Nc1n[nH]c2nc(-c3cccc(O)c3)ccc12)C1CC1", "note": "[SB-711805]", "%Inh": 0}, {"molecule": "CN(c1ccc(NC(=O)Nc2cccc(Cl)c2)cc1)c1ccnc(N)n1.Cl", "note": "[GW830707]", "%Inh": 36}, {"molecule": "CC(=O)Nc1cn2nc(Oc3cccc(NC(=O)c4cccc(C(F)(F)F)c4)c3)ccc2n1", "%Inh": 98.6}, {"molecule": "COc1ccc(C)c(Nc2ccnc(Nc3ccc(-c4cnc[nH]4)cc3)n2)c1.Cl", "note": "[GW784041]", "%Inh": 21}, {"molecule": "Cl.Cl.NC(CNC(=O)c1cc(Br)c(-c2ccnc3[nH]ccc23)s1)c1ccccc1", "note": "(stereo not drawn) [GSK1322949]", "%Inh": 15}]}]}
